# Screening results: PubChem BioAssay, The Scripps Research Institute Molecular Screening Center
# FBW7 activator: activators of human E3 ligase FBW7. Q969H0. AlphaScreen FBW7–phospho-cyclin E peptide binding, activator screen. normalized activity (activation), % at 26.1 µM. 0.13% of 650,000 active. AID 1259310; in the data active means normalized activity above about 1.9%;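 further: purified mutant Fbw7 with reduced substrate affinity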
# GPR151 activ: human GPR151 activation; activation, % at 11.2 µM; PathHunter beta-arrestin GPR151 cells, luminescence; 1% of 650,000 active; in the data active means activation above about 4.9%;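 further: 0% = median of compound wells and 100% = cells with positive control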
# TEAD-YAP block: TEAD-YAP interaction inhibition; 1.4% of 640,000 active; HEK-TIYL cells, TEAD-Gal4/YAP UAS-luciferase luminescence; inhibition, % at 9.12 µM; AID 1259422; in the data active means inhibition above about 32%;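 further: 0% = median of test compound wells and 100% = reference inhibitor wells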
# MITF primary: human MITF inhibition, primary screen; inhibition, % at 2.6 µM; O75030; AID 1259374; AlphaScreen MITF homodimerization, bead proximity signal; 0.91% of 650,000 active; in the data active means inhibition above about 50%;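 further: 0% = vehicle wells with protein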
# Target sequence (O75030 whole entry, looked up): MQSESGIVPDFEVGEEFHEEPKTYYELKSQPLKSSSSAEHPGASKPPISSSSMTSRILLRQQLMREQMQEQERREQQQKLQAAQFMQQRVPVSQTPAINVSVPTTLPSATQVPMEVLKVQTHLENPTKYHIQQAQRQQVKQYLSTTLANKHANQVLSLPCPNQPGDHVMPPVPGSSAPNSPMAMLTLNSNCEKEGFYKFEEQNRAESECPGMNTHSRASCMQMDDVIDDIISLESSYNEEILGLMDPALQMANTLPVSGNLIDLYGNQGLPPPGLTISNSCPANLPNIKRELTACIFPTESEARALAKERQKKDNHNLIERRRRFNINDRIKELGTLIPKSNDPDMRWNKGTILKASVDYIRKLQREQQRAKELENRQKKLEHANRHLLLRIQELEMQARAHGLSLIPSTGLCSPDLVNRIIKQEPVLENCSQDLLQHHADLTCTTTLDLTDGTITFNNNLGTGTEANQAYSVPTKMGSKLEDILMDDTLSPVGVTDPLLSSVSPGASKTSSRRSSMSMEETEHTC
# The depositor's hits bear a star; ! = a repeat was not active. A selection: hits, their analogues and other compounds. The true share with any hit is near 3.5%.
SMILES,FBW7 activator,GPR151 activ,TEAD-YAP block,MITF primary
COC(=O)c1cc2c(C(F)(F)F)cc(N3CCCC3)nc2s1,0,0,3,11
COc1cc(NC(=O)c2ccc3nc(-c4ccc(C(N)=O)cc4)sc3c2)cc(OC)c1OC,0,-1,46*,-3
COc1cc2cc(C#N)c(SCC(=O)Nc3cc(C)on3)nc2cc1OC,2.4*,-1,-10,31
CCOC(=O)c1c(C)[nH]c(C(=O)N/N=C\c2ccccc2Cl)c1C,0,3,40*,-7
COc1cccc2sc(=NC(=O)c3nc4ccccc4s3)n(C)c12,0,0,71*,-5
CCN1CCN(C(=O)c2cccc3ccccc23)CC1,0,1,5,17
CCC1Oc2ccccc2N(Cc2ccc(F)cc2)C1=O (stereo not drawn),0,1,-2,-6
CSc1nnc(NC(=O)c2ccccc2C)s1,0,-9,41*,3
O=C(CCn1cccc1)Nc1ccc(Cl)cc1,0,-1,5,-1
O=C(Nc1ccc(-c2nc3ccccc3s2)cc1)C(F)(F)F,0,-7,67*,0
O=C(COc1ccccc1Br)Nn1c(SCC(=O)c2ccc(Cl)c(Cl)c2)nc2ccsc2c1=O,0,0,-4,9
CCOc1cc(/C=C(/C#N)C(=O)Nc2ccc(O)cc2)ccc1OC,0,0,44*,8
CNC(=O)c1ccccc1Nc1cc(NC(=O)C2CCc3ccccc32)ncc1C(F)(F)F (stereo not drawn),0,-2,79*,16
N#Cc1c(N)n(-c2cccc(S(=O)(=O)N3CCOCC3)c2)c2nc3ccccc3nc12,0,2,-6,4
CCSc1nc(N2CCOCC2)c2cnn(CCN)c2n1,0,0,-14,-5
O=C1NC(=O)N(c2ccc([N+](=O)[O-])cc2)C(=O)/C1=C/c1ccco1,0,0,-2,78*
CC1CCCN(c2ncnc3ccc([N+](=O)[O-])cc23)C1 (stereo not drawn),0,1,35*,1
COc1ccc(O)c(/C=N/Nc2ccccn2)c1,0,0,-55,73*
COc1cc(OC)nc(CCC(=O)NCCN2CCOCC2)n1,0,0,8,1
CCCC(c1nnnn1Cc1ccco1)N1CCN(C(=O)c2ccco2)CC1 (stereo not drawn),0,-1,-3,-5
CCCOc1ccc2oc(=O)c3c(c2c1)CCCN3C(=O)CN1CCC(C)CC1,0,2,11,11
CC1(C)Cc2nc3sc4c(N5CCNCC5)ncnc4c3cc2CS1,0,-1,44*,15
COC(=O)c1ccc(/C=C/C(=O)c2ccc(OC)c(OC)c2)cc1,0,0,-8,-2
O=C(Nc1cccc2nsnc12)c1cccc(OCc2ccccc2)c1,0,0,-4,-19
O=C(/C=C/c1ccccc1)N1CCC(N(C2CC2)S(=O)(=O)c2ccc(Cl)cc2)CC1,0,0,-2,15
SMILES,FBW7 activator,GPR151 activ,TEAD-YAP block,MITF primary
c1ccc(CCNc2ccc3ncc(-c4cccs4)n3n2)nc1,0,0,80*,-4
O=C(NC1CCN(Cc2ccccc2)CC1)c1ccnc(Nc2ccncc2)c1,0,1,6,-9
COc1ccc(C(=O)N/N=C\c2ccc(Br)cc2)cc1OC,0,-1,40*,-1
O=C(Nc1nc(CCC(=O)N2CCN(c3ccccc3F)CC2)cs1)NC1CCCCC1,0,3,5,5
CSc1nnc(NC(=O)c2ccc(C)cc2)s1,0,-6,76*,0
Cc1ccc(OCC(=O)Nc2ccccc2)c(Br)c1,0,0,70*,4
COc1cc(CCC(=O)Nc2nnc(C)s2)cc(OC)c1OC,0,1,55*,2
COc1ccc(/C=N/NC(=S)Nc2cccc(C(=O)O)c2)c(OC)c1,0,-2,4,-4
COc1ccc(-n2c(/C=C/N(C)C)c([N+](=O)[O-])c3ccc(O)c(COC(C)=O)c32)cc1,0,0,12,15
OCCNc1nc(Nc2ccncn2)nc2c1ncn2Cc1ccc(C(F)(F)F)cc1,3.1*,-1,-12,17
CN(Cc1ccccc1)c1nnc(NC(=O)NCc2ccccc2)s1,0,1,47*,-3
C/C1=C2N=C(/C=C3N=C(/C(C)=C4\NC(C(CC(N)=O)C4(C)CCC(=O)NCC(C)OP(=O)(O)OC4C(CO)OC(n5cnc6cc(C)c(C)cc65)C4O)C4(C)N=C1C(CCC(N)=O)C4(C)CC(N)=O)C(CCC(N)=O)C\3(C)C)C(CCC(N)=O)C/2(C)CC(N)=O (stereo not drawn),0,-9,33*,-35
COc1ccc(C2CC(=O)c3c(ccc4ccccc34)N2)cc1 (stereo not drawn),0,-1,0,11
Cc1onc(-c2c(Cl)cccc2Cl)c1C(=O)Nc1nc2ccc([N+](=O)[O-])cc2s1,0,-1,49*,-10
CCOC(=O)COc1ccc2ccccc2c1/C=C/[N+](=O)[O-],0,0,-12,-1
N#Cc1cc2cc3c(cc2nc1SCC(=O)NCC1CCCO1)OCCO3 (stereo not drawn),0,1,55*,5
COC(=O)C(C)NC(=O)CCc1c(C)nc2c(c1C)c(=O)n(C)c(=O)n2C (stereo not drawn),0,0,0,-7
O=C(OCc1cc(=O)n2c(n1)sc1ccccc12)C12CC3CC(CC(O)(C3)C1)C2,0,-1,75*,19
O=c1c2c3c(sc2ncn1Cc1cccc(Cl)c1)CC(NCCCO)CC3 (stereo not drawn),0,0,3,7
CCCCNC(=O)CNC(=S)N(Cc1ccccc1)Cc1cccs1,0,-1,-4,-12
CCCNc1nc(Nc2cc(OC)c(OC)c(OC)c2)nc2nc[nH]c12,0,0,39*,16
CCOc1ccc(N(C(=O)Nc2cccc(Cl)c2)C2=NCCC2)cc1,0,0,8,5
Cc1nn(C(=O)C23CC4CC(CC(C4)C2)C3)c(C)c1Sc1ccc(Cl)cc1,0,0,1,4
COc1ccc(-c2c(C)nn3c(NCc4ccncc4)cc(C)nc23)cc1,4.0*,0,-7,21
CCOCCOC(=O)C1=C(C)NC2=C(C(=O)CC(c3ccc(Cl)cc3)C2)C1c1ccc(O)cc1 (stereo not drawn),0,-1,6,17
CC1CCc2c(sc3nnn(CC(=O)NCc4cccs4)c(=O)c23)C1 (stereo not drawn),0,1,43*,8
Cc1nc(N=Nc2cc(S(=O)(=O)O)c3cc([N+](=O)[O-])cc(S(=O)(=O)O)c3c2)c(COP(=O)(O)O)c(C=O)c1O,0,-1,-12,77*!
COc1ccc(C2=N/C(=C\c3ccc([N+](=O)[O-])cc3)C(=O)O2)cc1[N+](=O)[O-],0,-2,1,22
CC(C(=O)c1ccc(-c2ccccc2)cc1)[n+]1ccc2ccccc2c1 (stereo not drawn),0,0,56*,7
Oc1c(CN2CCN(c3cccc(Cl)c3)CC2)cc(COCc2ccccc2)c2cccnc12,-1,0,13,9
